HTR2A ag – mouse HTR2A agonism via beta-arrestin recruitment | CHO-K1 mHTR2A beta-arrestin complementation, luminescence; percent of 30 µM serotonin response | activation, % at 7.6 µM | actives 0.66% (n = 360,000);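 active = activation above a run cutoff, the mean activation of all tested compounds plus 3 SD, cut at about 14% in these data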;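 note: 0% = plate median of compound wells and 100% = 30 µM serotonin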
Target sequence (P35363 whole entry, looked up): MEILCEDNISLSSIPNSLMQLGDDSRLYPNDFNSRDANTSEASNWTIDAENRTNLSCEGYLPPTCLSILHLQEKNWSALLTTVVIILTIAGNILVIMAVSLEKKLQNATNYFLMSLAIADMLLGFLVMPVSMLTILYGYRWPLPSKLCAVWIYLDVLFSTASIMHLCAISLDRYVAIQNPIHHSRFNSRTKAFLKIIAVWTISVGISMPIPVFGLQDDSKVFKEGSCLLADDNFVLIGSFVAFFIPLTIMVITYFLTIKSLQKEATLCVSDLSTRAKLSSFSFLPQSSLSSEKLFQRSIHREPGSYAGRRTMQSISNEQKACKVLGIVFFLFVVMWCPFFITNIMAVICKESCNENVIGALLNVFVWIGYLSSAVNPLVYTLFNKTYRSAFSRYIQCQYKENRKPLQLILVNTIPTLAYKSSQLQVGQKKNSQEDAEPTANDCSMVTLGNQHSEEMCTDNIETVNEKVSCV
ABHD5 PLIN5 PPI – inhibitors of human ABHD5-perilipin-5 interaction; Q00G26+Q8WTS1; Split G. princeps luciferase complementation, luminescence, 4 h; inhibition, % at 4 µM; actives 0.78% (n = 360,000);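 active = inhibition above the mean inhibition across every tested compound plus 3 SD, cut at about 22% in these data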;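 note: 0% = DMSO only wells and the 100% control is not disclosed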
B2AR ag – human beta-2 adrenergic receptor agonism by FAP; Am2.2-beta2AR cells, FAP receptor internalization, flow cytometry; response, % (no concentration beside the values); actives 0.43% (n = 340,000); P07550;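 active = response above a set limit, near 3 SD of response in nonfluorescent compounds, cut at about 42% in these data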
NTR1 agonist – activates human neurotensin receptor 1 | P30989 | NTR1-U2OS beta-arrestin-GFP spot imaging, agonist mode | activation, % at 20 µM | actives 0.17% (n = 330,000) | AID 493036;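 active = activation at or above 40% of the spot to cytoplasm intensity ratio, with at least 20 cells analyzed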;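 note: 0% = DMSO without peptide and 100% = 100 nM NTR1 peptide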
Granule exo inh – lytic granule exocytosis inhibition; TALL-104 LAMP-1 surface exposure, flow cytometry; cells stimulated with thapsigargin and PMA; inhibition, % at 10 µM; actives 0.66% (n = 360,000); AID 651702;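 active = inhibition above about 55%, limit read from the data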
MOR ag counter – activates human mu opioid receptor in HTR2A counterscreen | actives 5.3% (n = 2,300) | shares compounds with HTR2A ag | U2OS OPRM1 beta-arrestin PathHunter, luminescence; DMSO 0%, DAMGO 9.3 µM 100% | activation, % at 9.3 µM;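 active = mean activation above the mean of DMSO-only wells plus 3 SD, cut at about 0.5% in these data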
m5-HT2A ag conf – mouse HTR2A agonism confirmed; shares compounds with HTR2A ag; CHO-K1 PathHunter beta-arrestin recruitment, luminescence; DMSO 0%, 30 µM serotonin 100%; activation, % at 7.6 µM; actives 19% (n = 2,300);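 active = mean activation across triplicates above the hit threshold derived in the original primary screen, cut at about 15% in these data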
Starred values were filed as active, the others as inactive; · = no result given; ! = not active in a repeat. Most compounds without a hit are left out; they make up all but 2.3% or so of the library.

SMILES | HTR2A ag | ABHD5 PLIN5 PPI | B2AR ag | NTR1 agonist | Granule exo inh | MOR ag counter | m5-HT2A ag conf
Cc1cc(SCC(=O)NCCC2=CCCCC2)nc2ccccc12 | -4 | 7 | -4 | 0 | -4 | · | ·
CNc1ncnc2c1ncn2[C@H]1CN(CCc2ccccc2)C[C@@H](CO)O1 | 0 | -4 | · | · | -4 | · | ·
Cc1ccn2cc(CNS(=O)(=O)c3ccc4c(c3)OCCO4)nc2c1 | 26* | -4 | 0 | 4 | -3 | 0 | 2
CC(=O)c1ccc(S(=O)(=O)N2CCN(C(=O)CSC(=S)N3CCCC3)CC2)cc1 | 2 | -13 | -4 | 2 | -1 | · | ·
O=C(c1ccc(CS(=O)c2cccc(Cl)c2)o1)N1CCOCC1 (configuration not stated) | 18* | -4 | 4 | 2 | -10 | -1 | -2
C[C@H](O)c1[nH]c2cc(F)ccc2c1[C@H](C)O | 20* | 9 | 1 | -3 | 1 | 0 | -5
N/C(=N\NC(=O)c1cccs1)c1cc2cc(Cl)ccc2oc1=O | 2 | 0 | 5 | 2 | -6 | · | ·
C[C@@H]1c2ccccc2N2C[C@H](Cc3ccc(C(=O)c4ccccc4)cc3)C[C@@H]12 | 16* | -3 | · | · | 6 | 0 | -5
Cc1c(Cl)cccc1NC(=S)N(Cc1cccnc1)Cc1ccccc1Cl | 1 | 5 | 3 | 5 | 4 | · | ·
C[C@H]1CC[C@H]2C(=O)N[C@H](Cc3ccccc3)C(=O)N2[C@@H]1c1ccccc1 | · | · | · | -1 | · | · | ·
CCCCN1C(=O)C(CC(=O)NCc2cccc3ccccc23)CC(C(=O)N2CCOCC2)=C1C (configuration not stated) | 15* | 10 | · | · | -2 | 0 | 4
Oc1ccccc1C1=NN(c2ccccc2)C(c2ccc(F)cc2)C1 (configuration not stated) | -4 | -8 | 10 | 4 | 8 | · | ·
Cc1cc(Br)ccc1SCC(=O)OCC(=O)Nc1ccc2[nH]c(=O)[nH]c2c1 | -4 | -1 | 8 | -1 | -2 | · | ·
Cc1ccc(CNCC(O)(c2ccccc2)c2ccccc2)cc1 | 20* | -10 | 3 | 1 | 16 | 0 | -4
COc1ccccc1N1CCN(C(=O)CSc2nc3ccccc3[nH]2)CC1 | 15* | -2 | 0 | -2 | -6 | 0 | 0
O=C(Nc1ccc(F)cc1)Oc1ccc[nH]c1=O | 15* | -9 | 2 | 0 | -8 | 0 | -2
O=C(NC1(N2CCOCC2)CC1)c1ccc(Cl)cc1 | 15* | 8 | 2 | 3 | -1 | -1 | -2
CCCc1c(-c2ccc(F)cc2)ncn1Cc1ccccc1OC | -4 | -10 | · | · | 3 | · | ·
Cc1ccc(N(CC(=O)NC2CCCCC2)C(=O)CCCC(=O)Nc2ccccn2)cc1 | 0 | -9 | -15 | 0 | -3 | · | ·
CCCCc1cn([C@@H](CCCCNC(=O)OC(C)(C)C)C(=O)N2CCN(C(=O)OC(C)(C)C)CC2)nn1 | 16* | -2 | 1 | 2 | 103* | -1 | -1
O=C([C@H](Cc1ccccc1)NS(=O)(=O)c1ccc(Cl)cc1)N1CC[C@@]2(O)CCCC[C@H]2C1 | 17* | 5 | 3 | 0 | -2 | -1 | -5
Cc1ccc(C)c(C2=NNC(=O)CC2)c1 | -1 | 3 | 1 | -1 | 12 | · | ·
Cc1ccc(-c2cc(-c3ccco3)c3c(N)c(C(=O)NN)oc3n2)cc1 | 15* | -12 | -4 | 0 | 2 | 0 | 0
O=C(COC(=O)CSc1ccc([N+](=O)[O-])cc1)NCCC1=CCCCC1 | 0 | 0 | 3 | 4 | 2 | · | ·
COc1ccccc1Nc1nc(N2CCOCC2)nc(N2CCOCC2)n1 | 16*! | 0 | 12 | 2 | 0 | 0 | 1
